From PubChem
Glioma ERSR ind: qHTS for Inducers of the Endoplasmic Reticulum Stress Response (ERSR) in Human Glioma: qHTS | U87-MG GRP78 promoter luciferase reporter, 16 h | 0.02% of 420,000 active | Potency, µM, for the others: at the top dose activation, usual class: activators; further: potency means the concentration at half of the fitted maximal effect; series mostly up to about 76 µM; % of control where 0% means no effect; nearly all actives have a fitted effect of over 35% in size
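Stably transfected U87-MG glioma cells carrying a GRP78-based luciferase sensor; 16 h compound incubation. Luminescence end-point read 10 min after Bright-Glo addition at room temperature.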
TRPML1 blocker: qHTS for Inhibitors of the Human Mucolipin Transient Receptor Potential 1 (TRPML1) | Mucolipin-1 (Homo sapiens), Q9GZU1 | TRPML1-inducible cells, Ca2+ dye fluorescence, FDSS; hits give low values; inhibition of EC80 agonist-evoked calcium signal | activity change, negative = inhibition, % (concentration not given with the values) | 0.02% of 390,000 active; in the data active means activity change below about -50%; inconclusive means between about -30% and that limit;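 further: stimulus is agonist 54-4 at its EC80 concentration; on the % scale 0 is the no-effect control and ±100 the full control effect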
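Calcium fluorescence in TRPML1-DL cells induced overnight with Tet: a 110 s read after compound pin addition, then a 110 s antagonist read after challenge with 54-4 at 4 uM final (EC80).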
TRPML1 agonist: qHTS for Agonists of the Human Mucolipin Transient Receptor Potential 1 (TRPML1) | activation, % (test concentration not listed) | TRPML1-expressing cells, Ca2+ dye fluorescence, FDSS | 0.12% of 410,000 active | Mucolipin-1 (Homo sapiens), Q9GZU1; in the data active means activation above about 50%; inconclusive means mostly about 30% to 49%; further: 0% is about no effect
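Cells: TRPML1-DL, 1X Tet inducer, ~16 h at 37 degrees C/5% CO2. Dye: ABD Ca8 no-wash + quencher, 45-90 min RT. Read: 10 s baseline, compound add, 110 s agonist phase; 54-4 EC80 (4uM final), 110 s antagonist phase.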
12-LOX inh: Primary qHTS assay for inhibitors of human arachidonate 12S-lipoxygenase (ALOX12): Round 2 | Polyunsaturated fatty acid lipoxygenase ALOX12 (Homo sapiens), P18054 | 1.1% of 580,000 active | AID 1671190, 2021 | Potency, µM (doses to about 108 µM), without a hit: top-dose activity change, negative = inhibition, most hits filed as inhibitors | purified 12hLO, xylenol orange hydroperoxide absorbance; further: potency means the concentration at half of the fitted maximal effect; on the % scale 0 is the no-effect control and ±100 the full control effect
Target sequence (P18054 whole entry, looked up): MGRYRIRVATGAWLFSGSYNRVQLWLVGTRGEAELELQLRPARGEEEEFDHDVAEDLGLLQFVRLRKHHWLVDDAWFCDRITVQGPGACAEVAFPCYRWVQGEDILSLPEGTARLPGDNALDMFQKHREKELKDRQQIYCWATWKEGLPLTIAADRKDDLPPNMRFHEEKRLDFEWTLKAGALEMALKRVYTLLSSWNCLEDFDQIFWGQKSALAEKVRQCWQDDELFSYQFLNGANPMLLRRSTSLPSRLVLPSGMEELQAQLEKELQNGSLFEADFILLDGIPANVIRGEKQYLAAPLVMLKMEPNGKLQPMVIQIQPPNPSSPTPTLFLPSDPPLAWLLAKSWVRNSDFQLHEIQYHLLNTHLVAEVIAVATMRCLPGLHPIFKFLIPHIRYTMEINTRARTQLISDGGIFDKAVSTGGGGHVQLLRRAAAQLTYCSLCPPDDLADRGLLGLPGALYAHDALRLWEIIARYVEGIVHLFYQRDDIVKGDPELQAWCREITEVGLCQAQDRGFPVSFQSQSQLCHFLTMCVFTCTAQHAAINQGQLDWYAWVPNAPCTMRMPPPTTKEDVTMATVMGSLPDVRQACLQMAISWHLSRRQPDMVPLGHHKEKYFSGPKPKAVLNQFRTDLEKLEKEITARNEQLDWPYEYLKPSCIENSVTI
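Purified human 12hLO at 150 nM in 25 mM Hepes, 0.01% Triton X-100, pH 7.0, preincubated 15 min at room temperature with compound. Reaction started with 40 uM arachidonic acid, 30 min at room temperature. Hydroperoxide measured by Fe-xylenol orange, 573/405 nm absorbance ratio.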
Vif-APOBEC3F blk: qHTS for Inhibitors of Vif-A3F Interactions: qHTS; HeLa A3F-eYFP + Vif (tagged APOBEC3F with the HIV-1 protein that degrades it), YFP fluorescence increase; Potency, µM (top dose mostly 46.1 µM), for inactives: at the top dose activity, negative = active; 0.2% of 390,000 active; AID 602313, 2012; further: potency means the concentration at half of the fitted maximal effect; % of control where 0% means no effect; nearly all actives have a fitted effect of over 65% in size
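HeLa cells stably expressing A3F-eYFP plus Vif, plated and incubated overnight at 37 deg C, then exposed to compounds overnight at 37 deg C. Blocked degradation read as raised yellow fluorescence (Ex 488/Em 500-530).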
Vif-A3G inh: qHTS for Inhibitors of Vif-A3G Interactions: qHTS. DNA dC->dU-editing enzyme APOBEC-3G (Homo sapiens), Q9HC16. HeLa A3G-eYFP + Vif (tagged APOBEC3G with the HIV-1 protein that degrades it), YFP fluorescence, overnight. Potency, µM (titrated, usually from 46.1 µM), for inactives: top-dose activity, negative = active, usual class: inhibitors. 0.076% of 410,000 active; further: potency means the concentration at half of the fitted maximal effect; on the % scale 0 is the no-effect control and ±100 the full control effect; nearly all actives have a fitted effect of over 60% in size
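Read-out is eYFP fluorescence (Ex 488/Em 500-530) from Vif-expressing HeLa A3G-eYFP cells; more signal means A3G escaped Vif-mediated degradation. Cells plated overnight, compound pinned in, incubated overnight at 37 deg C.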
Active calls of the source: *; ? = inconclusive; · = no result given; ! = repeats disagree; [ ] = another dose, or the depositor's remark. A selection: hits, their analogues and other compounds. The true share with any hit is near 1.3%. Unless noted, the call rests on the fitted dose curve; in most records, active means well fitted curve in the direction sought with a large enough effect; inconclusive means small, poorly fitted or top-dose-only effect, or another doubt; inactive means no such curve, though single readings can be large; an effect the other way counts as inactive or inconclusive.

SMILES	Glioma ERSR ind	TRPML1 blocker	TRPML1 agonist	12-LOX inh	Vif-APOBEC3F blk	Vif-A3G inh
Cn1c(=O)c2[nH]c(N3CCCCC3)nc2n(C)c1=O	-4%	-4	60*	62%	12%	-124%
CCS(=O)(=O)C1=NN2C(=N)/C(=C\c3ccc(SCc4ccco4)o3)C(=O)N=C2S1	1%	-14	5	35µM*	?	-9%
O=C(O)c1ccc(N2C(=O)CC(SC(=Nc3ccccc3)Nc3ccccc3)C2=O)cc1 (stereo not drawn)	8%	7	0	12%	4%	0%
CC(=O)N1CCc2cc(C(=O)C(C)n3nnc(-c4cccc(Cl)c4)n3)ccc21 (stereo not drawn)	·	·	·	-9%	·	·
O=C1NC(=O)/C(=C\c2ccc(O)cc2O)S1	0%	4	3	40µM*	-2%	-4%
CC(Nc1ccc([N+](=O)[O-])cn1)c1ccc(Cl)cc1Cl (stereo not drawn)	·	·	·	56µM*	·	·
COc1ccc([N+](=O)[O-])cc1NS(=O)(=O)c1ccc(C)cc1	-4%	8	3	8%	-7%	-3%
C=C(C)COc1cc(Cl)ccc1C(N)=O	·	·	·	-31%	·	·
O=c1nc2s/c(=C\c3ccc(-c4ccccc4[N+](=O)[O-])o3)c(=O)n2nc1-c1ccccc1	-4%	2	1	11µM*	-8%	-1%
Cc1ccc(C(NC(=O)COc2ccccc2)c2cccs2)cc1 (stereo not drawn)	·	·	·	0%	·	·
CC(C)CCSc1ccccc1C(=O)O	·	·	·	23%	·	·
N#C/C(=N\Nc1cc(Cl)cc(Cl)c1)c1nnc2n1CCCCC2	4%	-10	2	16µM*	4%	4%
CCOc1cc(/C=C2/C(=N)N3C(=NC2=O)SN=C3S(C)(=O)=O)ccc1OC(=O)c1ccco1	-1%	15	1	·	13µM*	-7%
O=C(CCC(=O)N1CCN(c2ccc(F)cc2)CC1)N1CCN(c2ccc(F)cc2)CC1	-3%	0	0	1.8µM*	0%	1%
CC(NS(=O)(=O)c1ccccc1F)C(=O)Nc1ccc(C(C)(C)C)cc1 (stereo not drawn)	·	·	·	61%	·	·
O=C(CN1CCOCC1)N1c2ccccc2Sc2ccccc21	-2%	26	0	5%	-1%	-1%
c1ccc2sc(SSc3nc4ccccc4s3)nc2c1	2%	·	·	5µM*	·	·
O=C(C=Cc1ccc(O)cc1)c1ccc(O)cc1O	·	·	·	7.9µM*	·	·
CCN(CC)CCCNC(=O)c1cc(-c2ccc(OC)cc2)nc2ccccc12	·	·	·	6.3µM*	·	·
O=C(NC(=S)Nc1ccc(Cl)c(C(=O)O)c1)c1cccc(COc2ccccc2)c1	-2%	-23	1	11µM*	1%	-3%
CNC(=O)[C@@H](C1CCCCC1)N1CCC[C@H]1C(=O)N1CCN(C)CC1	·	·	·	0%[176 µM]	·	·
CC(C)c1ccccc1OCC(O)Cn1cnc2c1c(=O)n(C)c(=O)n2C (stereo not drawn)	·	·	·	-41%	·	·
CCOC(=O)Nc1nc(-c2ccc(F)cc2F)cs1	9%	-10	-1	-23%	-15%	1%
Cc1ccc(C)c(C(NC(=O)c2ccccc2F)c2cccnc2)c1 (stereo not drawn)	·	·	·	38%	·	·
O=C(C1CCN(C2CC(=O)N(c3cccc(Cl)c3)C2=O)CC1)N1CCCCCC1 (stereo not drawn)	-7%	?	0	0%	11%	-1%
SMILES	Glioma ERSR ind	TRPML1 blocker	TRPML1 agonist	12-LOX inh	Vif-APOBEC3F blk	Vif-A3G inh
CN1CCN(C(c2ccc(Br)cc2)c2cc(Cl)c3cccnc3c2O)CC1 (stereo not drawn)	-17%	13	0	10µM*	-1%	-1%
CCCc1noc(-c2ccn3c(CNC(=O)Cc4cccc(OC)c4)nnc3c2)n1	·	·	·	45µM*	·	·
Cn1cc(B2OC(C)(C)C(C)(C)O2)cn1	·	·	·	-11%	·	·
Cn1nc(C(=O)OCC(=O)NCC2CCCO2)c2ccccc2c1=O (stereo not drawn)	·	·	·	-2%	·	·
O=S(=O)(c1ccc2ccccc2c1)N(Cc1ccco1)Cc1cccs1	·	·	·	50µM*	·	·
O=C(O)c1ccc(-n2cc(-c3cc4ccccc4oc3=O)[nH]c2=S)cc1	2%	5	0	32µM*	10%	-4%
Cc1nc(NC(=O)c2ccccc2)sc1-c1csc(Nc2ccccc2Cl)n1	·	·	·	40µM*	·	·
COc1ccccc1N1CCN(CCN2C(=O)C3CCCCN3C2=O)CC1 (stereo not drawn)	-3%	-6	-1	13µM*	6%	1%
C=CCn1c(CCc2cc(C(C)(C)C)c(O)c(C(C)(C)C)c2)n[nH]c1=S	-4%	25	3	35µM*	1%	-8%
COc1ccccc1NC(=O)Cn1cnc2c(nnn2Cc2ccc(F)cc2)c1=O	·	·	·	-12%	·	·
CCOc1ccc(/C=N/OC(=O)c2ccccc2I)cc1	·	·	·	-22%	·	·
Cc1oc(-c2ccccc2)nc1CC(=O)Nc1cccc(C(=O)Nc2ccncc2)c1	·	·	·	10%	·	·
COc1cc(Cl)c(S(=O)(=O)N2CCCC2)cc1Cl	-3%	-7	0	4%	-1%	2%
Cc1cc(Oc2cc(C#N)c(C#N)cc2Oc2cc(C)c(Cl)c(C)c2)cc(C)c1Cl	·	·	·	6%	·	·
COc1ccccc1-n1cnnc1SCc1csc(-c2ccccc2)n1	3%	-15	1	475%	5%	-6%
CCCn1nc(C)cc1CN(C)c1ccc(NC(=O)c2ccc(OC)cc2)cc1C(=O)O	·	·	·	4.5µM*	·	·
COc1cc(C=O)cc(Cl)c1OCc1ccc(F)cc1	·	·	·	-10%	·	·
O=C(NC(=S)NNC(=O)c1ccccc1[N+](=O)[O-])c1ccc(Br)cc1	0%	-14	-1	3.5µM*	6%	1%
CCCCCCCCCCSCCC(=O)O	·	·	·	40µM*	·	·
